Where “and” joins values, the source holds several entries; their conditions need not be identical. Equal values may be shown once. Inconclusive results are not listed. Calls of active or inactive are those of the source. Unless noted, calls come from the whole dose curve; as a rule, active = well fitted curve in the direction sought with a large enough effect in the repeat runs; inconclusive = weak or mixed curves; inactive = no such curve, though single readings can be large; an effect the other way counts as inactive or inconclusive.
Assays:
[1] = qHTS assay to identify small molecule agonists of the RXR signaling pathway - cell viability counter screen (AID 1159529); note: nearly all actives have a fitted effect of over 50% in size; note: potency is the fitted concentration of half-maximal effect
Outline: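 RXR-alpha-UAS-bla HEK 293T cells in medium with 2% charcoal-stripped FBS were pre-incubated 5 hr, then compound-treated 16 hr at 37 C. Viability was read by CellTiter-Glo luminescence in the same wells as the beta-lactamase assay, with tetraoctyl ammonium bromide as positive control.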

[2] = qHTS assay to identify small molecule antagonists of the retinoic acid receptor (RAR) signaling pathway (AID 1159552; note: nearly all actives have a fitted effect of over 50% in size; note: potency is the fitted concentration of half-maximal effect)
Outline: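 Retinol signaling pathway inhibitors screened in C3RL4 RARE-luciferase reporter cells seeded overnight at 37 C, then compounds added with 1 uM (final) retinol as pathway substrate. After 6 hr at 37 C, luciferase luminescence read after 30 min at room temperature.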

[3] = qHTS assay to identify small molecule agonists of the retinoic acid receptor (RAR) signaling pathway (AID 1159553); note: potency is the fitted concentration of half-maximal effect
Outline: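 Reporter readout comes from luciferase under RARE control in C3RL4 cells; compound exposure lasts 6 hr at 37 C in 5% CO2, and luminescence is recorded following a 30 min room-temperature incubation with reagent.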

[4] = qHTS assay to identify small molecule antagonists of the estrogen related receptor (ERR) signaling pathway from Tox21 library - cell viability counter screen (AID 1224834); note: nearly all actives have a fitted effect of over 30% in size; note: potency is the fitted concentration of half-maximal effect
Outline: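 After 17.5 h of compound exposure at 37 C, ERR cells are incubated with CellTiter-Fluor for 30 min and fluorescence intensity serves as the viability measure.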

[5] = qHTS assay to identify small molecule agonists of the constitutive androstane receptor (CAR) signaling pathway - cell viability counter screen (AID 1224836); note: nearly all actives have a fitted effect of over 45% in size; note: potency is the fitted concentration of half-maximal effect
Outline: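 HepG2 cells stably carrying hCAR and a CYP2B6-2.2kb reporter; 15-concentration compounds plus PK11195 (final 0.75 uM), 23 hr at 37 C/5% CO2. Viability read by CellTiter-Fluor fluorescence.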

[6] = qHTS assay to identify small molecule antagonists of the constitutive androstane receptor (CAR) signaling pathway - cell viability counter screen (AID 1224837); note: nearly all actives have a fitted effect of over 45% in size; note: potency is the fitted concentration of half-maximal effect
Outline: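 Counter screen run in HepG2-CYP2B6-hCAR cells: 4 hr settle, compound titration (15 concentrations) with 50 nM CITCO, 23 hr at 37 C/5% CO2, CellTiter-Fluor fluorescence.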

[7] = qHTS assay to identify small molecule antagonists of the estrogen related receptor signaling pathway with the pleiotropic PPARgamma coactivator (PGC) from Tox21 10K library (AID 1224841; call rule not given here; note: actives are mostly falling curves and most rising ones were filed inactive; nearly all actives have a fitted effect of over 50% in size; note: potency is the fitted concentration of half-maximal effect)
Outline: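 qHTS antagonist format: PGC/ERR cells, 2k/well, compound in DMSO by pin transfer after 6 h attachment, 18 h treatment at 37 C, One-Glo luminescence read at 30 min.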

[8] = qHTS assay to identify small molecule agonists of the estrogen related receptor signaling pathway with the pleiotropic PPARgamma coactivator (PGC) from Tox21 10K library (AID 1224842); note: nearly all actives have a fitted effect of over 15% in size; note: potency is the fitted concentration of half-maximal effect
Outline: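 Luminescence from One-Glo (30 min, room temperature) measured after PGC/ERR cells had 18 h at 37 C with pinned compound (23 nL in DMSO). Cells had been seeded at 2,000 per well and pre-incubated 6 h.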

[9] = qHTS assay to identify small molecule antagonists of the retinoid acid receptor (RAR) signaling pathway - cell viability counter screen (AID 1159551); note: nearly all actives have a fitted effect of over 35% in size
Outline: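 Retinol-stimulated (1 uM final) C3RL4 cells, compound 6 h, 37 C; readout CellTiter-Glo luminescence (ATP) after 30 min RT incubation.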

[10] = target: Luciferin 4-monooxygenase (Photinus pyralis) (UniProt P08659); test: qHTS assay to identify small molecule inhibitors of firefly luciferase (AID 1224835); note: nearly all actives have a fitted effect of over 25% in size; note: potency is the fitted concentration of half-maximal effect
Sequence of Luciferin 4-monooxygenase (Photinus pyralis) (P08659 whole entry, looked up): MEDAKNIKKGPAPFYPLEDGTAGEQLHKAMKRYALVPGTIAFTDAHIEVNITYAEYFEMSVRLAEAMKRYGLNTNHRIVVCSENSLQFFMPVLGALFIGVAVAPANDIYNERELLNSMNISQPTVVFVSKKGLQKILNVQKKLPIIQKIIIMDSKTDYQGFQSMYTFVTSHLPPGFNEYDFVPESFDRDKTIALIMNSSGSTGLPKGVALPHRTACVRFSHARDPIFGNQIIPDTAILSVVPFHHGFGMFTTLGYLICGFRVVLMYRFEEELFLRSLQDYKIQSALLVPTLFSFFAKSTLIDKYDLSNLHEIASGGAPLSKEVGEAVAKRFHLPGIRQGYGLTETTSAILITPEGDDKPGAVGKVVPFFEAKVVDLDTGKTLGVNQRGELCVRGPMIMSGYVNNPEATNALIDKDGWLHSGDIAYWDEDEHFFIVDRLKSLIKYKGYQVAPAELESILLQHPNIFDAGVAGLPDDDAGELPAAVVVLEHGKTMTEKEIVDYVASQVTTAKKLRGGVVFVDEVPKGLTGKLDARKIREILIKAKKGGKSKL
Outline: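 Inhibition of purified Photinus luciferase is measured by luminescence. Substrate levels (D-luciferin, ATP) sit at their KM values. Each compound is tested in a concentration series.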

[11] = qHTS assay to identify small molecule antagonists of the estrogen related receptor signaling pathway with the pleiotropic PPARgamma coactivator (PGC) from Tox21 10K library - cell viability counter screen (AID 1224840; active = well fitted cell-killing curve with a large enough effect in the repeat runs, not every such curve was filed as active; note: nearly all actives have a fitted effect of over 40% in size; note: potency is the fitted concentration of half-maximal effect)
Outline: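 Following seeding of 2,000 PGC/ERR cells/well and 6 hours' incubation, test compounds were delivered in DMSO. The plates then sat 17.5 hours at 37 C before a fluorogenic live-cell protease reagent (CellTiter-Fluor) was read after 30 min.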

[12] = target: Nuclear receptor subfamily 1 group I member 3 (Homo sapiens) (UniProt Q14994); test: qHTS assay to identify small molecule antagonists of the constitutive androstane receptor (CAR) signaling pathway (AID 1224838);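 note: HepG2 cells stably expressing hCAR with CYP2B6 luciferase reporter stimulated by CITCO; nearly all actives have a fitted effect of over 40% in size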
Sequence of Nuclear receptor subfamily 1 group I member 3 (Homo sapiens) (Q14994 whole entry, looked up): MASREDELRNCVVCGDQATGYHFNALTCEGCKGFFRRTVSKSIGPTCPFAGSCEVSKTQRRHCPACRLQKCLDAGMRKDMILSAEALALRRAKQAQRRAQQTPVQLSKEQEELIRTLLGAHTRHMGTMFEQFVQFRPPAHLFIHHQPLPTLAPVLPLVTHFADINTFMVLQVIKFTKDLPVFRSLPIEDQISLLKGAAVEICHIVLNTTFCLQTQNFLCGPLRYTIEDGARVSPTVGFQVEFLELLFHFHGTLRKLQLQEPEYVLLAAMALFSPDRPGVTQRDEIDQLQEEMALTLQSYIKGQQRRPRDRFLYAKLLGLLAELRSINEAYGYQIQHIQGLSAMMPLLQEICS
Outline: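 Cell line: HepG2 double-stable for hCAR and CYP2B6-2.2kb reporter. Agonist: CITCO, 50 nM final. Compounds: 15 concentrations, 24 h, 37 C. Detection: ONE-Glo luminescence.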

[13] = target: Nuclear receptor subfamily 1 group I member 3 (Homo sapiens) (UniProt Q14994); test: qHTS assay to identify small molecule agonists of the constitutive androstane receptor (CAR) signaling pathway (AID 1224839); note: nearly all actives have a fitted effect of over 15% in size; note: potency is the fitted concentration of half-maximal effect
Outline: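 HepG2 cells stably co-transfected with hCAR and a CYP2B6-2.2kb luciferase reporter; compounds at 15 concentrations with 0.75 uM PK11195 present. After 24 hr at 37 C, luciferase read by ONE-Glo luminescence.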

[14] = target: Thyrotropin receptor (Homo sapiens) (UniProt P16473); test: qHTS assay to identify small molecule agonists of the thyroid stimulating hormone receptor (TSHR) signaling pathway (AID 1224843; calls by dose curve; note: nearly all actives have a fitted effect of over 45% in size; note: potency is the fitted concentration of half-maximal effect)
Sequence of Thyrotropin receptor (Homo sapiens) (P16473 whole entry, looked up): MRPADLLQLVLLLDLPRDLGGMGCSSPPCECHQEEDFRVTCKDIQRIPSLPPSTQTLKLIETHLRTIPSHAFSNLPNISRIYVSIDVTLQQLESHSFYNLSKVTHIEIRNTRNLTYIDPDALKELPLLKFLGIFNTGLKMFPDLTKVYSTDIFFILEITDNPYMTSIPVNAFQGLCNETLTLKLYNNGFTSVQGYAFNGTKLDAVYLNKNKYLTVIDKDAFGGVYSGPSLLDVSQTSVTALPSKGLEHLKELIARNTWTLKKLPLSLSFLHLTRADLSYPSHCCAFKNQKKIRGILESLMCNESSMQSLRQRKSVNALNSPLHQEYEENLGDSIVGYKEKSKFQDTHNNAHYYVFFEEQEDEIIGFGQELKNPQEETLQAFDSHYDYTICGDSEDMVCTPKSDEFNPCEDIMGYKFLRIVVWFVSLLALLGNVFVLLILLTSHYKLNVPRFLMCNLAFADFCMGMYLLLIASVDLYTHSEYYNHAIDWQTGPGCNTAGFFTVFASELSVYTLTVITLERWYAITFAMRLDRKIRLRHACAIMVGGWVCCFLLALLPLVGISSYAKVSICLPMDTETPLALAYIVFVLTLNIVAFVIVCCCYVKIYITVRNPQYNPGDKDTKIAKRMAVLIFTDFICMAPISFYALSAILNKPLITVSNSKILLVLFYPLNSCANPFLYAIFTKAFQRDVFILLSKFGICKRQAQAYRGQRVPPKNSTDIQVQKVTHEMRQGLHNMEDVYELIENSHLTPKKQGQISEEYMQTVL
Outline: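 Screening of the Tox21 10K collection used HEK293 cells engineered with TSHR at 800 cells per well. After a 30-min room-temperature compound exposure, HTRF cAMP reagents were added and fluorescence recorded 1 h later.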

Measured: Potency

O=c1c(-c2ccccc2)c1-c1ccccc1
inactive: [3] | [5] | [6] | [8]
active: [1] 6.01 µM | [2] 4.22 µM | [4] 8.41 µM | [7] 9.44 µM

COc1c(C)c2c(c(O)c1C/C=C(\C)CCC(=O)O)C(=O)OC2
inactive: [9] | [2] | [3] | [10] | [5] | [6] | [11] | [8]
active: [7] 2.66 µM

NNc1nc(-c2ccc(N)cc2)cs1
inactive: [1] | [5] | [6] | [12] | [8]
active: [4] 54.5 µM | [10] 35.6 µM | [11] 61.1 µM | [7] 61.1 µM

CCCCCCCCCCCC(=O)NCCCN(C)C
inactive: [10] | [13]
active: [1] 15.5 µM | [5] 61.1 µM | [11] 61.1 µM

CN1CCN(CCC(=O)N2c3ccccc3Sc3ccc(C(F)(F)F)cc32)CC1
active: [1] 23.9 µM | [4] 29.8 µM
inactive: [10] | [6] | [8] | [14]

Cc1cccc(N(C)C(=S)Oc2ccc3c(c2)C2CCC3C2)c1 (stereo not drawn)
active: [13] 21.1 µM
inactive: [9] | [2] | [4] | [10] | [5] | [6] | [12] | [7] | [8] | [14]

NC(=O)C1(N2CCCCC2)CCN(CCCN2c3ccccc3CCc3ccc(Cl)cc32)CC1
inactive: [10] | [13]
active: [1] 21.3 µM | [4] 29.8 µM

CCCC(C)c1ccccc1O (stereo not drawn)
inactive: [9] | [2] | [3] | [4] | [10] | [5] | [6] | [12] | [13] | [11]

CCN(CCC#N)c1ccc(N=Nc2c(Cl)cc([N+](=O)[O-])cc2Cl)cc1
active: [4] 15.4 µM | [10] 63.3 µM
inactive: [9] | [2] | [13] | [7] | [8]

C=CC(=O)OCCn1c(=O)n(CCOC(=O)C=C)c(=O)n(CCOC(=O)C=C)c1=O
inactive: [10] | [13] | [8]
active: [1] 24.5 µM | [4] 17.2 µM | [5] 48.6 µM | [6] 19.3 µM | [11] 15.4 µM | [7] 15.4 µM | [14] 27.3 µM

CCc1oc2ccccc2c1C(=O)c1cc(Br)c(O)c(Br)c1
inactive: [9] | [2] | [3] | [10] | [5] | [6] | [12] | [13] | [11] | [14]

CC(C)=CCOc1ccc(/C=C/C(=O)c2ccc(OCC=C(C)C)cc2OCC(=O)O)cc1
active: [7] 21.1 µM
inactive: [9] | [2] | [3] | [4] | [10] | [5] | [6] | [12] | [13] | [11] | [8] | [14]

CCCCCCOC(=O)c1ccc(O)cc1
inactive: [9] | [2] | [5] | [6] | [12] | [11] | [7] | [14]
active: [3] 4.33 µM and 1.93 µM | [10] 31.8 µM and 28.3 µM | [13] 27.3 µM and 54.5 µM | [8] 30.7 µM and 9.69 µM

CCC1OCC(COc2ccc(Oc3ccccc3)cc2)O1 (stereo not drawn)
active: [3] 3.44 µM | [10] 17.8 µM | [13] 21.7 µM
inactive: [9] | [2] | [4] | [5] | [6] | [12] | [11] | [7]

C[C@H](CCC(=O)O)[C@H]1CC[C@H]2[C@@H]3CC[C@@H]4C[C@H](O)CC[C@]4(C)[C@H]3CC[C@]12C
inactive: [4] | [10] | [5] | [6] | [12] | [13] | [11] | [8]
active: [1] 38.7 µM | [7] 68.3 µM

Cc1cc(CCN2CCN(c3nsc4ccccc34)CC2)cc2c1NC(=O)CC2(C)C
inactive: [10] | [12] | [8]
active: [1] 11 µM | [4] 30.6 µM | [5] 48.6 µM | [6] 54.5 µM | [13] 21.7 µM | [11] 27.3 µM | [7] 7.7 µM

Cc1ccc(-n2nc(C(C)(C)C)cc2NC(=O)Nc2ccc(OCCN3CCOCC3)c3ccccc23)cc1
inactive: [9] | [2] | [10] | [5] | [6] | [12] | [11] | [8]
active: [3] 18.8 µM

Oc1cccc2cc3cccc(O)c3c(O)c12
inactive: [1] | [4] | [5] | [6] | [11] | [14]
active: [10] 71.3 µM

O=C(OCC1CO1)C1CCCCC1C(=O)OCC1CO1 (stereo not drawn)
inactive: [1] | [10] | [5] | [12] | [13] | [8] | [14]

— PubChem BioAssay (Tox21)
